# Measured values as given in PubChem BioAssay (NCI).
# Compounds without any hit were thinned out: in the full panel of roughly 83,000, 20% have a hit.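 A percent growth of 40 corresponds to 60% growth inhibition; 0 means no net growth; -100 means all cells died. Active threshold: below 10.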 A number with no mark means an inactive call. Calls of active or inactive are those of the source.
# Experiments:
# Assay in all cases: NCI-60 one-dose screen, 48 h (100 = growth as untreated, 0 = no growth, -100 = all killed)
# Settings in all cases: 10 µM unless noted
# DU-145 prostate = tested on: DU-145 prostate
# K-562 leukemia = tested on: K-562 leukemia
# MALME-3M melanoma = tested on: MALME-3M melanoma
# MDA-MB-231 breast = tested on: MDA-MB-231 breast
# RXF 393 renal = tested on: RXF 393 renal
# SF-268 CNS = tested on: SF-268 CNS
# SF-295 CNS = tested on: SF-295 CNS
# UACC-257 melanoma = tested on: UACC-257 melanoma
# M14 melanoma = tested on: M14 melanoma
# HCT-15 colon = tested on: HCT-15 colon
# HT29 colon = tested on: HT29 colon
# SNB-75 CNS = tested on: SNB-75 CNS
# SNB-19 CNS = tested on: SNB-19 CNS
# U251 CNS = tested on: U251 CNS
# PC-3 prostate = tested on: PC-3 prostate
# SK-MEL-5 melanoma = tested on: SK-MEL-5 melanoma
# UACC-62 melanoma = tested on: UACC-62 melanoma
# LOX IMVI melanoma = tested on: LOX IMVI melanoma
# SK-MEL-28 melanoma = tested on: SK-MEL-28 melanoma
SMILES,growth (DU-145 prostate),growth (K-562 leukemia),growth (MALME-3M melanoma),growth (MDA-MB-231 breast),growth (RXF 393 renal),growth (SF-268 CNS),growth (SF-295 CNS),growth (UACC-257 melanoma),growth (M14 melanoma),growth (HCT-15 colon),growth (HT29 colon),growth (SNB-75 CNS),growth (SNB-19 CNS),growth (U251 CNS),growth (PC-3 prostate),growth (SK-MEL-5 melanoma),growth (UACC-62 melanoma),growth (LOX IMVI melanoma),growth (SK-MEL-28 melanoma)
Oc1c(Cl)cc(Cl)cc1CNc1nccnn1,101%,125%,93.9%,104%,108%,96.6%,101%,105%,91.9%,101%,105%,78.1%,95.8%,102%,94.8%,102%,93.9%,99.4%,106%
O=C1c2cc3c(cc2-c2c1c1cc(Cl)c(Cl)cc1c(=O)n2CCCn1ccnc1)OCO3,8.73% (active),16.3%,23.2%,41.4%,3.03% (active),17.7%,-17.4% (active),-17.1% (active),-11.1% (active),13%,-8.33% (active),9.95% (active),13.4%,-9.41% (active),25.3%,-9.98% (active),-38.1% (active),-53.6% (active),44.3%
O=C(CN1CCN(c2cc3c(cc2F)c(=O)c(C(=O)O)cn3C2CC2)CC1)Nc1nc(-c2ccccc2)cs1,79.7%,64.5%,89.8%,95.5%,78.2%,83.9%,69.9%,65.2%,76%,82.4%,72.7%,69.6%,86.8%,43.8%,64.7%,78.9%,78.8%,36.5%,87.5%
CCOC(=O)c1ccc2c(c1)nc(/C=C/c1ccc(Cl)cc1)n2-c1cc(C(C)(C)C)[nH]n1,74.1%,19.1%,61.2%,52.5%,21.3%,54.6%,56.2%,67%,83.4%,35.6%,57.7%,0.573% (active),77.6%,50.5%,62.1%,62.1%,19.1%,39.9%,47.3%
CCCCNC(=O)NS(=O)(=O)c1ccc(N2N=C(c3cc(C)ccc3C)CC2c2cc(OC)c(OC)c(OC)c2)cc1 (centres undefined),88.9%,36.1%,25.3%,79.4%,44.7%,66%,8.51% (active),59.3%,8.53% (active),48.6%,72.2%,51.1%,68%,51.3%,36.9%,6.28% (active),49.5%,9.68% (active),18.6%
COc1ccc(C(=O)/C=C/c2cc3ccccc3[nH]c2=O)cc1,-26.7% (active),16.7%,74.2%,56.3%,16.6%,28.9%,48.9%,59.1%,59.6%,46.4%,6.09% (active),2% (active),70.5%,31.7%,32.3%,72.5%,67.7%,10.2%,88.2%
COc1ccccc1N1CCN(CCn2c(=O)c3c(c4ccccc4n3C)n(C)c2=O)CC1,107%,100%,110%,90.4%,101%,96.2%,97.8%,90.6%,98.8%,101%,68.3%,107%,95.2%,84.2%,84.4%,95.8%,92.4%,96.3%,115%
COc1cc2nc3cc([N+](=O)[O-])ccc3c(NCCCNCC(C)(C)O)c2cc1OC,-34.3% (active),0.851% (active),-81.8% (active),-62.5% (active),-81.9% (active),-57.4% (active),-41.2% (active),-64.2% (active),-77.3% (active),21.9%,-52.4% (active),-96% (active),-26.1% (active),-68.9% (active),-61.8% (active),-94.5% (active),-76.1% (active),-58.4% (active),-64% (active)
COc1cc(-c2c3c(nc4c2c(C)nn4-c2ccccc2)-c2ccccc2C(=O)C3=O)cc(OC)c1OC,92.2%,76.9%,72.4%,70.9%,83.3%,78.9%,107%,64.1%,90%,85.6%,44.7%,138%,101%,86.7%,53.1%,70.5%,86.7%,35.7%,95%
O=C1c2cc3c(cc2-c2c1c1cc(Cl)c(Cl)cc1c(=O)n2C[C@H](O)CO)OCO3,-14.6% (active),7.53% (active),-37.4% (active),0.134% (active),-69% (active),-2.79% (active),-47% (active),-52.9% (active),-16.3% (active),1.28% (active),-38.8% (active),-31.4% (active),-6.61% (active),-63.4% (active),5.35% (active),-84.8% (active),-66.8% (active),-70.9% (active),0.507% (active)
O=C1c2cccnc2C(=O)c2c1c(C(=O)OCCN1CCCCC1)c1ccccn21,-89.7% (active),-40.9% (active),-74.3% (active),-27.9% (active),-44.5% (active),-19.8% (active),-37% (active),-75% (active),-20.8% (active),-48.4% (active),-9.8% (active),-63.7% (active),-31.8% (active),-29.9% (active),9.27% (active),-97% (active),-41.2% (active),-58.6% (active),-37.9% (active)
COc1cnc2c(c1)C(=O)c1c-2n(CCCN2CCN(C)CC2)c(=O)c2cc([N+](=O)[O-])ccc12,-42.5% (active),-50.8% (active),-72.9% (active),-72.3% (active),84.2%,-60.7% (active),-80.8% (active),-37.6% (active),-85.2% (active),-61.2% (active),-79.4% (active),-93.2% (active),-20.6% (active),-81.2% (active),4.16% (active),-97.5% (active),-77.9% (active),-90.7% (active),-80.6% (active)
CCN(CC)CCC(=O)Nc1ccc(Cn2nnc3c2C(=O)c2nnn(Cc4ccc(NC(=O)CCN(CC)CC)cc4)c2C3=O)cc1,-92.6% (active),2.02% (active),-79.5% (active),-5.66% (active),19.9%,-38.1% (active),-57.2% (active),-56.1% (active),-16.3% (active),95.3%,-51% (active),-92.8% (active),-83.4% (active),-85.1% (active),-1.02% (active),-96.8% (active),-79.6% (active),-12.6% (active),-60.9% (active)
CCCC(=O)Oc1ccc(/C(=C(/CC)Cc2ccccc2)c2ccc(OCCN3CCCC3)cc2)cc1,87%,2.42% (active),91.4%,78.2%,68.2%,67.4%,100%,87.6%,63.9%,41.8%,16.5%,62.5%,94.2%,49%,70%,66.2%,23.7%,25.2%,-19.8% (active)
Cn1cc(-c2nc(-c3c[nH]c4ccccc34)cs2)c2cccnc21,31.6%,18%,54.7%,30.6%,27.9%,52.4%,11.5%,61.5%,19.6%,30%,7.8% (active),-6.18% (active),51.6%,26.6%,32.5%,21.6%,51.4%,39.4%,52.4%
CSc1ccc(N=C=C(c2ccccc2)c2ccccc2)cc1,109%,60.4%,105%,84.7%,105%,95.8%,96.1%,93.3%,80.4%,87.3%,87.3%,84.7%,91.7%,86.4%,84.6%,99.6%,83.1%,70.2%,99.2%
